The values that follow come from PMC11062922 (Nature Chemical Biology, 2023).

Like-named read-outs stand apart in the source and are kept apart here.

Holding throughout (design): species or system human, MV4-11 + K-562 + COLO205 + SK-N-BE2 + OVCAR-8
One assay deals with GSK3A. The settings on record: read-out: apparent Kd, n = 1.
For the next assay, the system named is GSK3B. The settings on record: read-out: apparent Kd, n = 1.
In a further assay the test system is ICK. To be noted: read-out: apparent Kd; compound concentrations: 100 nM and 1000 nM (sheet 'Samples'), CATDS: 0.173475626531951; n = 1.
Another assay deals with PRKCD. To be noted: read-out: apparent Kd, n = 1.
A further assay relates to PRKCQ. To be noted: read-out: apparent Kd, compound concentrations: 100 nM and 1000 nM (sheet 'Samples'), n = 1.
The next assay relates to HSP90B1. The settings on record: read-out: apparent Kd, n = 1.
Another assay has as its system PIK3CB. To be noted: read-out: apparent Kd, n = 1.
The next assay concerns MERTK. To be noted: read-out: apparent Kd; compound concentrations:100 nM and 1000 nM (sheet 'Samples'); n = 1.
The next assay concerns PIK3CD. The settings on record: read-out: apparent Kd; compound concentrations:100 nM and 1000 nM (sheet 'Samples'); n = 1.
The next assay concerns TAOK3. To be noted: read-out: apparent Kd; compound concentrations:100 nM and 1000 nM (sheet 'Samples'); n = 1.
In another assay the test system is PRKCA. To be noted: read-out: apparent Kd, n = 1.
The next assay has as its system PRKCB. To be noted: read-out: apparent Kd, compound concentrations: 100 nM and 1000 nM (sheet 'Samples'), n = 1.
The test system of the next assay is PRKCI. To be noted: read-out: apparent Kd; compound concentrations: 100 nM and 1000 nM (sheet 'Samples'), CATDS: 6.3639374568516094E-2; n = 1.
A further assay concerns RPS6KA6. The settings on record: read-out: apparent Kd, n = 1.
Another assay concerns RPS6KB1. To be noted: read-out: apparent Kd, n = 1.
The next assay relates to PIK3C3. The settings on record: read-out: apparent Kd; compound concentrations: 100 nM and 1000 nM (sheet 'Samples'), CATDS: 0.26990158235455203; n = 1.
The next assay relates to SLK. The settings on record: read-out: apparent Kd; compound concentrations:100 nM and 1000 nM (sheet 'Samples'); n = 1.
For another assay, the system named is PKN3. The settings on record: read-out: apparent Kd; compound concentrations:100 nM and 1000 nM (sheet 'Samples'); n = 1.
The test system of the next assay is PRKX. To be noted: read-out: apparent Kd; compound concentrations:100 nM and 1000 nM (sheet 'Samples'); n = 1.
Another assay deals with ROCK2. The settings on record: read-out: apparent Kd; compound concentrations:100 nM and 1000 nM (sheet 'Samples'); n = 1.
The mark [1] stands for this setting: compound concentrations:100 nM and 1000 nM (sheet 'Samples').

As for `Cn1cc(C2=C(c3cccc(OCC(O)CO)c3)C(=O)NC2=O)c2ccccc21` (centres unmarked) [RO5198354-000], the potency estimated from few doses in the assay on GSK3A (compound concentrations: 100 nM and 1000 nM (sheet 'Samples'), CATDS: 0.57799072500507098) is 370 nM; in the assay on GSK3B (compound concentrations: 100 nM and 1000 nM (sheet 'Samples'), CATDS: 0.44055416886874998) it was 644 nM.
As to `Cn1cc(C2=C(c3cn(CCO)c4ccccc34)C(=O)NC2=O)c2ccccc21` [RO0318036-000], the potency estimated from few doses in the assay on GSK3A (compound concentrations: 100 nM and 1000 nM (sheet 'Samples'), CATDS: 0.34431860248680501) was 263 nM; in the assay with GSK3B (compound concentrations: 100 nM and 1000 nM (sheet 'Samples'), CATDS: 0.35306232464093901), 252 nM; with ICK, 1120 nM; in the assay with PRKCD (compound concentrations: 100 nM and 1000 nM (sheet 'Samples'), CATDS: 0.14509929843566999), 1970 nM; in the assay on PRKCQ (CATDS: 0.15135413462946001), 1700 nM.
With `[2H]C([2H])(c1cccc(C(F)(F)F)c1C)n1ccn2c(=O)cc(N3CCOCC3)nc12` [GSK2289044B], the results for the potency estimated from few doses in the assay with HSP90B1 (setting [1]) and in the assay on PIK3CB (setting [1]) were 112 nM and 16 nM, respectively.
With `O=C(Nc1n[nH]c2nc(-c3cccs3)c(Br)cc12)C1CCCC1` [SB-743341], the potency estimated from few doses is 529 nM with GSK3A (setting [1]), 1070 nM in the assay on GSK3B (setting [1]) and 1720 nM in the assay with MERTK.
Turning to `Cc1nnc(-c2ccc3occ(-c4ccc(S(C)=O)cc4)c3c2)[nH]1` (centres unmarked) [TPKI-85], the potency estimated from few doses in the assay on GSK3A (setting [1]) is 339 nM; in the assay with GSK3B (compound concentrations: 100 nM and 1000 nM (sheet 'Samples'), CATDS: 0.41063798470662799), 861 nM.
On to `C[C@@H]1CCCCN1c1cc(-c2ccc3c(N)n[nH]c3c2)nc(N)n1` [GSK2258759A], for which the potency estimated from few doses in the assay with HSP90B1 (setting [1]) was 968 nM.
For `O=C(Nc1ccccc1F)NC1CCN(c2ccnc(Nc3ccc(F)cc3)n2)C1` (centres unmarked) [GSK1379722A], the potency estimated from few doses in the assay on HSP90B1 (compound concentrations: 100 nM and 1000 nM (sheet 'Samples'), CATDS: 1) is 875 nM.
As for `COc1cccc(C2=C(Nc3cc(Cl)c(O)c(Cl)c3)C(=O)NC2=O)c1` [SB-390767], the potency estimated from few doses in the assay on GSK3A (setting [1]) is 528 nM; in the assay on GSK3B (setting [1]) it was 1090 nM; with PIK3CD it was 191 nM; in the assay with TAOK3, 1110 nM.
As for `Cl.Cn1cc(C2=C(c3c4n(c5ccccc35)CCC(CN)C4)C(=O)NC2=O)c2ccccc21` (centres unmarked) [RO0318425-001], the potency estimated from few doses in the assay on GSK3A (compound concentrations: 100 nM and 1000 nM (sheet 'Samples'), CATDS: 7.9505519232768704E-2) was 383 nM; in the assay on GSK3B (compound concentrations: 100 nM and 1000 nM (sheet 'Samples'), CATDS: 0.10826194795631), 122 nM; in the assay with PRKCA (compound concentrations: 100 nM and 1000 nM (sheet 'Samples'), CATDS: 0.4123063070702) it was 8.81 nM; in the assay with PRKCB (CATDS: 0.195628585726322) it was 30 nM; with PRKCD (compound concentrations: 100 nM and 1000 nM (sheet 'Samples'), CATDS: 0.18341156503501599), 34.1 nM; with PRKCI, 1630 nM. In addition, the potency estimated from few doses is 67.5 nM with PRKCQ (CATDS: 0.13479681678754199); 167 nM in the assay with RPS6KA6 (compound concentrations: 100 nM and 1000 nM (sheet 'Samples'), CATDS: 9.8162959720225998E-2); 429 nM in the assay with RPS6KB1 (compound concentrations: 100 nM and 1000 nM (sheet 'Samples'), CATDS: 7.7658945876463797E-2).
With `O=c1cc(N2CCOCC2)nc2n(Cc3cccc(Cl)c3Cl)c3ccccc3n12` [GSK2299009A], the potency estimated from few doses in the assay on HSP90B1 (compound concentrations: 100 nM and 1000 nM (sheet 'Samples'), CATDS: 0.28143783483282298) is 1040 nM; with PIK3C3, 1170 nM; with PIK3CB (compound concentrations: 100 nM and 1000 nM (sheet 'Samples'), CATDS: 0.57413084763850397), 251 nM.
In the case of `Cn1cc(C2=C(c3c4n(c5ccccc35)CCC(CN)CC4)C(=O)NC2=O)c2ccccc21` (centres unmarked) [RO0319371-000], the potency estimated from few doses in the assay on GSK3A (setting [1]) is 608 nM; in the assay on GSK3B (setting [1]) it was 504 nM; with PRKCA (setting [1]) it was 22.2 nM; in the assay on PRKCB (CATDS: 0.217434450418582), 52.3 nM; with PRKCD (setting [1]), 31.6 nM; in the assay on RPS6KA6 (setting [1]), 342 nM. Further, the potency estimated from few doses is 306 nM in the assay on RPS6KB1 (setting [1]) and 2120 nM in the assay on SLK.
For `COc1cc(C2=NC(c3ccc(Cl)cc3F)C(C(=O)Nc3ccc4[nH]ncc4c3)=C(C)N2)ccn1.O=C(O)C(F)(F)F` (centres unmarked) [GSK534911A], the potency estimated from few doses in the assay with HSP90B1 (setting [1]) is 1110 nM; with PKN3, 1830 nM; in the assay with PRKX, 1320 nM; with ROCK2, 220 nM.
